SARS PLP yeast = inhibitors of SARS-CoV papain-like protease in yeast; 330,000 compounds, 0.19% hits; Potency, µM (top dose mostly 32.9 µM), usual class: activators; S. cerevisiae expressing SARS-CoV PLpro, growth rescue; calls by dose curve; note: nearly all actives have a fitted effect of over 55% in size
AMA1 RON2 block = disrupts binding of P. falciparum AMA1 to RON2; 360,000 compounds, 0.2% hits; Potency, µM (series often up to 58.2 µM), actives largely listed as inhibitors; AlphaScreen AMA1-biotinylated RON2 peptide binding; note: nearly all actives have a fitted effect of over 45% in size
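AMA1 (3D7) with his tag at 25 nM final met compounds first, then biotinylated RON2 peptide at 25 nM; detection used donor plus acceptor beads, 10 µg/mL apiece, read by AlphaScreen after 30 min at room temperature.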
Cycloheximide cs = affects cycloheximide protein synthesis inhibition readout, counter-screen | cell reporter, cycloheximide protein synthesis inhibition counterscreen | max response, % | 300,000 compounds, 12% hits; in the data active = max response mostly above about 13%, no sharp cut-off; inactive = mostly below about 14%; note: read at 38.3 µM for the half of the compounds with a filed dose
AmpC no deterg = blocks E. coli AmpC beta-lactamase in detergent-free assay; Potency, µM (series often up to 57.1 µM), most hits filed as inhibitors; 330,000 compounds, 0.52% hits; AmpC nitrocefin hydrolysis, absorbance 480 nm, 0.0001% Triton; note: nearly all actives have a fitted effect of over 20% in size
Target sequence (P00811 whole entry, looked up): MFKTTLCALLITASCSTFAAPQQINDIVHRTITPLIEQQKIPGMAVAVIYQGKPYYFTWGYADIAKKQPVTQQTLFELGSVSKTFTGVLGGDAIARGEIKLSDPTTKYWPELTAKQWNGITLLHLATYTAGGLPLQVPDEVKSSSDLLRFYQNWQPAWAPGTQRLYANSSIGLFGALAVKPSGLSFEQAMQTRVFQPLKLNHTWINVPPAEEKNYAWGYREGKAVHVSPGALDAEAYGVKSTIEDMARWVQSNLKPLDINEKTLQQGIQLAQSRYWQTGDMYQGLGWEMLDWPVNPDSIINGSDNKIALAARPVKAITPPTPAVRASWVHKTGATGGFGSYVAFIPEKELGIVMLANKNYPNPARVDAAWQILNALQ
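20 mM phosphate pH 7.0 + 0.01% (detergent screen) or 0.0001% Triton X-100; 5.3 nM AmpC reagent; cpd preinc 15 min RT; nitrocefin (800 uM stock) to start; A480 q20 s × 4 min; Activity was normalised to no-enzyme and no-compound control wells.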
AmpC inh detg = inhibitors of E. coli AmpC beta-lactamase with detergent; Potency, µM (titrated, usually from 114 µM), most hits filed as inhibitors; 370,000 compounds, 0.041% hits; AmpC hydrolysis of nitrocefin, absorbance 480 nm, 0.01% Triton; P00811; AID 485294; note: nearly all actives have a fitted effect of over 25% in size
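20 mM phosphate pH 7.0 + 0.01% (detergent screen) or 0.0001% Triton X-100; 5.3 nM AmpC reagent; cpd preinc 15 min RT; nitrocefin (800 uM stock) to start; A480 q20 s × 4 min; Activity was normalised to no-enzyme and no-compound control wells.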
Shiga toxin inh = inhibitors of Shiga toxin in Vero cells | Vero cells, Shiga toxin protein synthesis inhibition reporter | inhibition, % at 38.7 µM | 290,000 compounds, 9.2% hits | AID 2315; in the data active = inhibition mostly above about 28%, no sharp cut-off; inactive = mostly below about 43%
Large screens that a line does not name were inactive. The entries come from a sample that favours hits as a whole. Unless noted, calls come from the whole dose curve; as a rule, active = well fitted curve in the direction sought with a large enough effect; inconclusive = small, poorly fitted or top-dose-only effect, or another doubt; inactive = no such curve, though single readings can be large; an effect the other way counts as inactive or inconclusive.

CN(C(=O)c1cccc(N2C(=O)C3C4C=CC(C4)C3C2=O)c1)C1CCCCC1 (centres undefined)	none
O=C(/C=C/c1cccc([N+](=O)[O-])c1)c1ccco1	AmpC inh detg inconclusive
COc1ccc(-c2csc(Nc3ncccc3C)n2)cc1	none
O=C(Nc1ncc(Cc2ccccc2)s1)c1cccs1	Cycloheximide cs 59, AmpC inh detg inconclusive, Shiga toxin inh 131
Cc1ccc(-n2c(-c3ccncc3)n[nH]c2=S)cc1	Cycloheximide cs 31, Shiga toxin inh 168
CCN(Cc1ccccc1)C(=O)c1cc2c(OC)c(OC)c(OC)cc2[nH]1	AmpC inh detg inconclusive
O=C(O/N=C(\c1ccccc1)c1ccccn1)c1ccc(Cl)c(Cl)c1	none
CN(C)/C=C(\C#N)C(=O)Nc1ccccc1	Cycloheximide cs 31.7, AmpC inh detg inconclusive, Shiga toxin inh 57.1
O=C(/C=C/c1c(F)cccc1Cl)Nc1ncccn1	Cycloheximide cs 57, Shiga toxin inh 61
COC1=CC(=O)OC(/C=C/c2ccccc2)C1 (centres undefined)	Cycloheximide cs 23, Shiga toxin inh 47
COc1ccc(CC(=O)OCC(=O)Nc2ccc(Cl)c(S(=O)(=O)N(C)C)c2)cc1	AmpC inh detg inconclusive
CC1(C)OC(=O)C(=CNc2ccccn2)C(=O)O1	none
Cc1cnc(NC(=O)c2ccncc2)s1	Cycloheximide cs 17, AmpC inh detg inconclusive, Shiga toxin inh 36
COC(=O)[C@]12CCCCC=C1N(Cc1ccccc1)C(=O)[C@H](CC(=O)N1CCSCC1)C2	none (no result: SARS PLP yeast, Cycloheximide cs, AmpC no deterg, AmpC inh detg, Shiga toxin inh)
CN(C)c1cccc(C(=O)NCc2ccc3c(c2)OCO3)c1	Cycloheximide cs 33, Shiga toxin inh 57
COc1cccc(C(=O)NCc2cn3ccsc3n2)c1	Cycloheximide cs 16, AmpC inh detg inconclusive
c1ccc2[nH]c(CSc3ncnc4c3oc3ccccc34)nc2c1	Cycloheximide cs 16, Shiga toxin inh 62
CCOc1ccc2nc(SCC#N)c(C#N)cc2c1	Cycloheximide cs 21.9
Clc1ccc(CSc2ccc(-c3cccs3)nn2)cc1	none (no result: SARS PLP yeast, AMA1 RON2 block, Cycloheximide cs, AmpC no deterg, Shiga toxin inh)
COc1ccc(Cl)c2sc(NC(=O)C3=COCCO3)nc12	none (no result: Cycloheximide cs, Shiga toxin inh)
Cc1noc(C)c1S(=O)(=O)N1CCN(Cc2ccc3c(c2)OCO3)CC1	AmpC no deterg 7.1µM
COc1ccc(/C=N/Nc2ccc(C(F)(F)F)cc2[N+](=O)[O-])cc1O	none
COc1ccc(OC)c(C2C(C(N)=O)=C(C)Nc3nc(CCCO)nn32)c1 (centres undefined)	AmpC no deterg 1.6µM, AmpC inh detg inconclusive
Cc1cc(OCC(=O)N(C)C2CCCCC2)ccc1Cl	Cycloheximide cs 25
COc1cccc(NC(=O)CCN2CCOCC2)c1	none
COc1ccc(S(=O)(=O)N2CCOCC2)cc1C(=O)Nc1ccon1	none
O=C(NCCNC(=O)c1ccc(F)cc1)c1ccc(F)cc1	none (no result: SARS PLP yeast, Cycloheximide cs, AmpC no deterg, AmpC inh detg, Shiga toxin inh)
O=C(c1cc(-c2ccc(Cl)cc2Cl)on1)N1CCCCCC1	Cycloheximide cs 38, Shiga toxin inh 99
O=C(c1ccc(F)cc1)N1CCCC(c2ccccc2)C1 (centres undefined)	none
CCN(c1ccccc1)S(=O)(=O)c1ccc(OC)c(NC(=O)CNCCc2ccccc2)c1	Cycloheximide cs 24.6
COc1ccc(N2CCN(C(=O)c3ccc(-c4ccccc4)cc3)CC2)cc1	none
Cc1cccc(NC(=O)[C@H](Cc2ccccc2)NC(=O)[C@@H]2Cc3ccccc3CN2)c1	Cycloheximide cs 15.3
Cc1cc(Cl)ccc1OC(C)C(=O)OCC(=O)c1ccc[nH]1 (centres undefined)	none (no result: Cycloheximide cs, AmpC inh detg, Shiga toxin inh)
Cc1ccc(C)c(OCc2cc(C(=O)N3CCNC(=O)C3)no2)c1	none
Cc1cc(C)c(NC(=O)Cn2cnc3c(oc4ccccc43)c2=O)c(C)c1	none
O=C(Cn1ncc2c3ccccc3n(Cc3ccccc3)c2c1=O)N1CCC2(CC1)OCCO2	Cycloheximide cs 29 (no result: AMA1 RON2 block)
Cc1cccc(OCC(=O)Nc2ccc3c(C)cc(=O)oc3c2)c1	AmpC inh detg inconclusive
CCOC(=O)c1cc(S(=O)(=O)N2CCc3ccccc32)cn1C	none
c1cncc(CNc2nc(-c3cccnc3)nc3ccccc23)c1	none
CCc1nc2ccc(C(=O)NCc3ccccc3)cc2nc1CC	AmpC inh detg inconclusive
CCC(C)(C)C1CCc2[nH]nc(C(=O)NN)c2C1 (centres undefined)	Cycloheximide cs 38, Shiga toxin inh 53
CC(C)CNC(=S)NC(=O)c1ccc(F)cc1	SARS PLP yeast inconclusive, Cycloheximide cs 62, Shiga toxin inh 118
N#CCC(=O)N/N=C/c1ccc(N2N=C(c3ccccc3)CC2c2ccccc2)cc1 (centres undefined)	Cycloheximide cs 10.4
O=C(Nc1cccc(OC(=O)c2ccco2)c1)c1ccco1	none
Clc1ccc2oc(-c3cccnc3)nc2c1	Cycloheximide cs 47, Shiga toxin inh 85
Cn1cnnc1SCC(=O)Nc1ccc2nc(SCc3ccccc3Cl)sc2c1	Cycloheximide cs 19, AmpC inh detg inconclusive, Shiga toxin inh active
O=C(Nc1ccccc1)/C(=C/c1ccc([N+](=O)[O-])cc1)NC(=O)c1ccco1	none
O=C(Nc1cccc2ccccc12)N1CCN(c2ncccn2)CC1	none
COC(=O)c1ccn(Cc2ccccc2Cl)n1	Cycloheximide cs 43.7, Shiga toxin inh 63.5
O=C(CNC(=O)c1cccs1)c1ccc(F)cc1	Cycloheximide cs 25
O=C(Nc1ccc(-c2ccc3nncn3n2)cc1)C1CCCC1	Cycloheximide cs 22, Shiga toxin inh 87
O=C(Cn1cc(S(=O)(=O)N2CCCC2)c(S(=O)(=O)N2CCCC2)c1)Nc1cccc(F)c1	none (no result: SARS PLP yeast, AMA1 RON2 block, Cycloheximide cs, AmpC no deterg, Shiga toxin inh)
Cc1cccc(/C=N/NC(=O)c2ccc(NC(=O)c3ccc(Cl)cc3)cc2)n1	Cycloheximide cs 10.9
Cc1ccc(C(c2nnnn2Cc2cccs2)N2CCN(C(=O)c3ccco3)CC2)cc1 (centres undefined)	none
Clc1ccc(COn2c(-c3ccc(Cl)cc3)nc3ccccc32)cc1	AmpC inh detg inconclusive
C/C(CC(=O)N1CCN(C=O)CC1)=N\NC(=O)c1ccc([N+](=O)[O-])cc1	Cycloheximide cs 20
COc1ccc2oc(C(=O)C3CC3)c(N)c2c1	Cycloheximide cs 43, Shiga toxin inh 131
COc1ccc2cc(OCC(=O)NNC(=O)Nc3ccc(OC)c(OC)c3)ccc2c1	SARS PLP yeast inconclusive
COc1cccc2cc(C(C)=O)oc12	none
CC1CC1C(=O)Nc1ccc(-c2ccccc2)cc1 (centres undefined)	Cycloheximide cs 45, Shiga toxin inh 83

High-throughput results as filed in PubChem.
